Reference: PubChem BioAssay (Tox21)
Records with an inconclusive call do not appear. A number with no mark means an inactive call. The source made the active and inactive calls. Calls follow the shape of the dose curve; as a rule, active = well fitted cell-killing curve with a large enough effect in the repeat runs; inconclusive = weak or mixed curves; inactive = flat fitted curve, though single readings scatter.

experiment: qHTS RealTime-Glo MT Cell Viability Assay in HepG2 cells - 32 hour (AID 1224877); settings: RealTime-Glo luminescence; series mostly up to 76.8 µM; activity change, negative = cytotoxic: at the top concentration; also: nearly all actives have a fitted effect of over 55% in size
Excerpt: U.S. Tox21 Program National Center for Advancing Translational Sciences [NCATS] NIH Chemical Genomics Center [NCGC] U.S. Environmental Protection Agency [EPA] National Institutes of Environmental Health Sciences [NIEHS] National Toxicology Program [NTP] U.S. Food and Drug Administration [FDA] Tox21 Assay Overview: Measure of cell viability is critical in the cell-base assay. Analysis of cell viability is necessary for the characterization of cell responses to cytotoxic drugs and environmental stress. A RealTime-Glo MT Cell Viability Assay to monitor cell viability in real time of continues cell culture during 40 hours of compound treatment was used to screen Tox21 10K library compounds in HepG2 cells. The RealTime-Glo MT Cell Viability Assay is a nonlytic, homogeneous, bioluminescent method to measure cell viability in real time using a simple, plate-based method. The assay involves adding NanoLuc luciferase and a cell-permeant prosubstrate to cells in culture. Viable cells reduce the proprietary prosubstrate to generate a substrate for NanoLuc luciferase. This substrate diffuses from cells into the surrounding culture medium, where it is rapidly used by the NanoLuc Enzyme to produce a luminescent signal. The signal correlates with the number of viable cells, making the assay well suited for cytotoxicity studies.
Tox21 Assay Protocol Summary: The mixture of HepG2 cell suspension and reagents were dispensed at 600cells/6 ul/well in 1536-well tissue culture treated black solid bottom plates using a Multidrop dispenser. After the assay plates were incubated at a 37 C/5% CO2 incubator for 5 hours, 23 nL of compounds dissolved in DMSO, positive and negative controls was transferred to the assay plate by a pintool work station. The plates were incubated at 37 C for 40 hours. The luminescence intensity were measured at 0h, 8h, 16h, 24h, 32h and 40h time points using ViewLux plate reader during compound treatment.
% is scaled to controls: 0 for no effect and ±100 for the full control effect.

SMILES	activity change, negative = cytotoxic	Potency
CS(=O)(=O)O	-0.95%	–
C[N+](C)(C)CC(O)CC(=O)[O-] (stereo not given)	-1.23% [at 35.3 µM]	–
COC(=O)[C@@H](N)Cc1ccc(O)c(O)c1	-1.81% [at 35.3 µM]	–
c1ccc([C@H]2CN3CCSC3=N2)cc1	-0.513% [at 35.3 µM]	–
CC(=O)c1ccccc1O	4.05%	–
Cc1c(NC(C)C)c(=O)n(-c2ccccc2)n1C	-0.467% [at 35.3 µM]	–
CN1CCCC1	0.462%	–
O=C(O)CNC(=O)c1ccc([N+](=O)[O-])cc1	-10.2%	–
CCC=O	1.22%	–
CC(C)c1cc2c(cc1S(=O)(=O)O)[C@@]1(C)CCC[C@@](C)(C(=O)O)[C@@H]1CC2	-0.0854% [at 35.3 µM]	–
CCCCOCCOCCOCCCC	-1.24%	–
NC(=O)c1cn(Cc2c(F)cccc2F)nn1	3.89% [at 35.3 µM]	–
COC(=O)c1ccc(C)cc1C1=NC(C)(C(C)C)C(=O)N1 (stereo not given)	0.568%	–
C[C@@H]1CCN(C(=O)[C@H](CCCN=C(N)N)NS(=O)(=O)c2cccc3c2NC[C@H](C)C3)[C@@H](C(=O)O)C1	0.0798% [at 35.3 µM]	–
CC(C)(CC(=O)O)C(=O)O	-1.96%	–
Brc1c(NC2=NCCN2)ccc2nccnc12	0.518% [at 35.3 µM]	–
CCCc1cc(C(N)=S)ccn1	0.483% [at 35.3 µM]	–
C1OCOCO1	-0.386%	–
Nc1ccccc1S(=O)(=O)O	-0.0521%	–
CC(C)=CCCC(C)CC(=O)O (stereo not given)	7%	–

SMILES	activity change, negative = cytotoxic	Potency
C=CCOCC(CC)(CO)COCC=C	0.463%	–
CCCN(CCC)CCc1cccc2c1CC(=O)N2	-1.83% [at 35.3 µM]	–
CCOC(=O)CCC(C)=O	3.88%	–
NC(=O)c1ccc(N)cc1	0.73%	–
Nc1ccc(S(=O)(=O)Nc2ccnn2-c2ccccc2)cc1	1.3% [at 15.8 µM]	–
O=C(CCCN1CCN(c2ccccn2)CC1)c1ccc(F)cc1	-2.8% [at 35.3 µM]	–
CC(=O)CC(C)C	-0.925%	–
O=C(O)CCCc1ccccc1	0.614% [at 35.3 µM]	–
O=c1n(CCO)c(=O)n(CCO)c(=O)n1CCO	–	inactive
COc1ccc2c(c1)CCCC2=O	0.118% [at 35.3 µM]	–
N#Cc1ccc(C2CCCc3cncn32)cc1 (stereo not given)	0.589% [at 35.3 µM]	–
FC1(F)C(F)(F)C(F)(F)C2(F)C(F)(F)C(F)(F)C(F)(F)C(F)(F)C2(F)C1(F)F (stereo not given)	3.27% [at 35.3 µM]	–
O=C(c1ccccc1)C1CCCCC1	3.23%	–
CC(C)NC(=O)NC(C)C	-0.326%	–
O=C1CCCN1C1CCCCC1	0.111%	–
COC(=O)NN	-0.704%	–
CCn1ccnc1CC1COc2ccccc2O1 (stereo not given)	0.341% [at 35.3 µM]	–
CCSC(=O)N(CC(C)C)CC(C)C	0.0177%	–
CC1(C)C(O)C(C)(C)C1O (stereo not given)	2.34%	–
Cc1sccc1Br	0.0565% [at 35.3 µM]	–
